Tests used:
Settings in all cases: concentration: 1 μM,replicates: in singlicate; n = 1
MAP3K15 = tested on: MAP3K15
MAP3K1 = tested on: MAP3K1
MAP3K2 = tested on: MAP3K2
MAP3K3 = tested on: MAP3K3
MAP3K4 = tested on: MAP3K4
MAP4K2 = tested on: MAP4K2
MAP4K3 = tested on: MAP4K3
MAP4K4 = tested on: MAP4K4
MAP4K5 = tested on: MAP4K5
MAPKAPK2 = tested on: MAPKAPK2
MAPKAPK5 = tested on: MAPKAPK5
MARK1 = tested on: MARK1
MARK2 = tested on: MARK2
MARK3 = tested on: MARK3
MARK4 = tested on: MARK4
MAST1 = tested on: MAST1
MEK1 = tested on: T1, MEK1
T1 construct: gene MAP2K1

MEK2 = tested on: T2, MEK2
T2 construct: gene MAP2K2

MEK3 = tested on: T3, MEK3
T3 construct: gene MAP2K3

MEK4 = tested on: T4, MEK4
T4 construct: gene MAP2K4
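Note: KINOMEscan kinase panel screen.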

SMILES	%Inh (MAP3K15) [%]	%Inh (MAP3K1) [%]	%Inh (MAP3K2) [%]	%Inh (MAP3K3) [%]	%Inh (MAP3K4) [%]	%Inh (MAP4K2) [%]	%Inh (MAP4K3) [%]	%Inh (MAP4K4) [%]	%Inh (MAP4K5) [%]	%Inh (MAPKAPK2) [%]	%Inh (MAPKAPK5) [%]	%Inh (MARK1) [%]	%Inh (MARK2) [%]	%Inh (MARK3) [%]	%Inh (MARK4) [%]	%Inh (MAST1) [%]	%Inh (MEK1) [%]	%Inh (MEK2) [%]	%Inh (MEK3) [%]	%Inh (MEK4) [%]
O=C(NCC1CC1)c1ccc(-c2cc(C(=O)NC3CC3)ccc2F)cc1 [GW810445]	0	0	0	0	0	0	0	0	0	0	0	0	0	0	2	36	2	13	0	0
COC(=O)c1cccc(NC(=O)NC2CCN(c3ccnc(NCc4ccc(F)cc4)n3)CC2)c1 [GSK1379860]	0	24	8	0	22	0	0	0	0	0	0	0	0	0	0	0	0	0	0	0
COc1cccc(CNC(=O)NC2CCN(c3ccnc(Nc4cc(OC)c(OC)c(OC)c4)n3)C2)c1 (centres unmarked) [GSK1379765]	0	10	0	0	0	0	1	1	3	46	0	0	0	0	1	0	17	5	15	25
O=C1NCCc2[nH]c(-c3ccncc3)cc21	85	5	0	23	3	52	15	25	6	–	46	22	12	25	11	59	8	26	–	0
CC(C)S(=O)(=O)N1CCN(Cc2ccc3c(c2)nc(NC(=O)c2ccsc2)n3C[C@H](O)c2ccccc2)CC1 [GW635815]	0	8	47	53	53	84	0	45	2	0	0	6	34	43	18	0	0	0	0	9
CC(=O)c1c(-c2ccncc2)[nH]c(-c2ccncc2)c1C [GW493036]	0	5	0	0	9	0	0	16	0	23	0	0	0	10	0	36	0	0	0	40
O=C(Nc1cccc(Oc2ccc3nccn3n2)c1)Nc1cccc(C(F)(F)F)c1	0	17	3	10	30	0	3	68	26	0	0	14	12	0	24	0	0	7	29	0
FC(F)(F)c1cc(Br)cc(Nc2nccc(-c3cnn4ncccc34)n2)c1 [GW810578]	0	3	14	29	15	41	7	0	18	0	0	0	0	0	0	45	3	14	90.3	21
CN1CCN(CCCNc2nccc(-c3c(-c4ccc(F)cc4)nn4cc(C(N)=O)ccc34)n2)CC1 [GW622475]	0	24	0	0	16	0	0	65	33	0	0	9	15	0	21	0	0	18	0	12
O=C(Nc1n[nH]c2cc(-c3ccco3)ccc12)C1CC1 [SB-737447]	17	0	23	24	0	2	5	21	0	0	12	12	39	42	0	30	0	0	30	18
CS(=O)(=O)Nc1ccc(-c2ccnc3[nH]ccc23)cc1 [GSK993273]	37	18	58	32	0	30	44	2	0	0	0	0	0	0	6	0	60	71	43	67
Cl.Cl.NC[C@H](CC1CCCCC1)NC(=O)c1ccc(-c2ccnc3[nH]ccc23)s1 [GSK1581428]	25	12	40	33	10	95.7	47	20	12	0	0	26	58	74	24	0	0	17	93.8	54
N#Cc1cccc(C(=O)NC2CCN(c3ccnc(Nc4ccc(F)cc4)n3)C2)c1 (centres unmarked) [GSK1379708]	0	1	11	0	33	0	0	7	1	14	0	0	0	0	16	0	0	0	0	17
CN1CCN(CCNc2nc3cc(Oc4ccc(NC(=O)Nc5cc(C(F)(F)F)ccc5F)cc4)ccc3[nH]2)CC1.Cl.Cl [GW768504]	0	0	0	0	0	0	0	1	6	4	0	19	0	12	32	7	0	31	0	0
COc1cc2ncn(-c3cc(OCC4CCCCC4)c(C(N)=O)s3)c2cc1OC [GSK204559]	0	30	0	0	0	0	0	35	38	0	0	14	1	0	26	0	0	0	9	13
O=C(Nc1cccc(C(F)(F)F)c1)c1cccc(Oc2ccc3nccn3n2)c1	1	21	19	0	22	0	8	14	23	0	51	0	2	9	100	0	0	8	6	31

SMILES	%Inh (MAP3K15) [%]	%Inh (MAP3K1) [%]	%Inh (MAP3K2) [%]	%Inh (MAP3K3) [%]	%Inh (MAP3K4) [%]	%Inh (MAP4K2) [%]	%Inh (MAP4K3) [%]	%Inh (MAP4K4) [%]	%Inh (MAP4K5) [%]	%Inh (MAPKAPK2) [%]	%Inh (MAPKAPK5) [%]	%Inh (MARK1) [%]	%Inh (MARK2) [%]	%Inh (MARK3) [%]	%Inh (MARK4) [%]	%Inh (MAST1) [%]	%Inh (MEK1) [%]	%Inh (MEK2) [%]	%Inh (MEK3) [%]	%Inh (MEK4) [%]
Cn1ccc2ncnc(Oc3ccc(NC(=O)Nc4ccnc(C(F)(F)F)c4)c(Cl)c3)c21	0	0	0	6	0	0	3	0	0	1	0	0	0	0	0	0	4	15	8	0
Cn1ccc2ncnc(Oc3ccc(NC(=O)Nc4cccc(C(F)(F)F)c4)c(F)c3)c21	0	0	0	18	13	0	20	17	40	22	0	13	9	8	0	0	0	29	3	0
Cc1ccc(CC(=O)N2CCc3cc(-c4cn(C)c5ncnc(N)c45)ccc32)cc1 [GSK2634758]	0	10	55	22	90.3	3	96.7	0	77	6	0	2	0	0	12	8	0	0	0	22
COc1cc2nccc(Nc3ccc(Oc4ccccc4)cc3)c2cc1OC.Cl [GI261656]	0	21	0	0	0	0	0	0	0	0	0	0	0	0	0	3	96.9	92.5	0	11
CC(=O)Nc1nc2cnc(Nc3cc(NC(=O)c4cccc(CC(C)(C)C#N)c4)ccc3C)nc2s1	22	13	0	36	0	0	0	7	0	0	14	8	3	0	8	53	6	6	0	25
Cn1ccc2ncnc(Oc3ccc(NC(=O)Nc4cc(C(C)(C)C)on4)c(Cl)c3)c21	0	18	9	17	9	0	11	94	25	0	50	4	0	0	14	0	23	41	15	9
CNC(=O)c1ccccc1Nc1nc(Nc2cccc(CS(C)(=O)=O)c2)ncc1C.O=CO [GSK1520489]	9	10	94.4	94	85	96.3	91	0	4	0	0	71	87	72	92.3	5	94.5	91.1	69	56
CC(C(=O)NC1CCN(c2ccnc(Nc3ccc(F)cc3)n2)C1)c1ccc(Cl)cc1 (centres unmarked) [GSK1379713]	0	0	0	0	17	0	0	12	4	26	18	0	0	0	1	11	0	0	0	10
Cc1ccc(C(=O)Nc2ccc(Oc3ccc4nc(NC(=O)C5CC5)cn4c3)c(F)c2)c(=O)n1-c1ccccc1	0	0	0	5	12	0	16	0	0	0	0	0	0	32	15	31	0	29	0	0
C[C@@H](Oc1cc(-n2cnc3ccc(-c4ccncc4)cc32)sc1C(N)=O)c1ccccc1Cl [GSK483724]	0	41	4	0	21	10	10	11	15	0	0	8	0	0	20	0	49	0	34	37
Cl.Nc1n[nH]c2cc(-c3ccccn3)ccc12 [GSK2189892]	0	0	0	0	0	0	0	6	0	7	0	0	0	10	0	0	2	0	0	5
Cc1ccn2nc(-c3ccc(F)cc3)c(-c3ccncc3)c2c1.Cl [GW457859]	0	0	0	0	0	2	0	14	0	15	0	0	0	0	0	64	0	48	0	0
CCNCC(Cc1ccccc1)NC(=O)c1cc(Br)c(-c2ccnc3[nH]ccc23)s1.Cl.Cl (centres unmarked) [GSK1383280]	0	12	33	0	0	27	4	37	0	0	0	12	72	69	0	0	0	0	89	57
C[C@@H](Oc1cc(-n2cnc3cc(-c4cnn(C)c4)ccc32)sc1C(N)=O)c1ccccc1Cl [GSK580432]	12	90.6	20	20	37	60	93.8	32	98.9	0	0	63	61	82	59	0	0	0	0	18
O=C(Nc1ccc(Oc2ccc3nc(NC(=O)C4CC4)cn3n2)c(F)c1)c1cccn(-c2ccccc2)c1=O	0	0	0	15	24	0	4	1	0	13	0	0	0	29	0	10	0	25	0	0
COc1cc(Nc2nccc(N3CCC(NC(=O)c4cccc(C#N)c4)C3)n2)cc(OC)c1OC (centres unmarked) [GSK1379751]	0	2	19	0	0	0	0	0	0	0	0	100	0	0	100	0	0	0	0	19
